# Counter-ions that a name gives are not always drawn.
# System: Saccharomyces cerevisiae
# Test: fraction of cells in G1 phase (DNA content, flow cytometry); higher = more cells with unreplicated DNA (G1 delay)
# Settings: temperature: 30 C, YPD
# How it was run: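 For the G1 fraction, the Dean-Jett-Fox G1 peak area was divided by the sum of the G1 and G2/M areas. S. cerevisiae in YPD at 30°C received library drugs and was fixed 6–7 h later for sensitized JTY2953 (diluted 1∶200 from overnight, final 20 µg/ml), 6 h later for dividing JTY2953, or 4.33 h later for BY4741. Fixed cells were stained with SYTOX Green and 10,000 events recorded by flow cytometry.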
# [1] = JTY2953 pdr5 snq2 (sensitized), drug added to: actively dividing cells, 6 h
# [2] = JTY2953 pdr5 snq2 (sensitized), drug added to: cultures diluted from stationary phase, 6-7 h
# [3] = BY4741 PDR5+ SNQ2+, drug added to: actively dividing cells, 4.33 h
SMILES,fraction of cells in G1 phase [1],fraction of cells in G1 phase [2],fraction of cells in G1 phase [3]
Clc1ccc(CCC(Cn2ccnc2)Sc2c(Cl)cccc2Cl)cc1 (stereo not drawn) [Butoconazole nitrate] (42.123 µM),0.478,0.904,
CCCCCCCCCCCCCCCCOP(=O)([O-])OCC[N+](C)(C)C [Miltefosine] (49.0703 µM),0.596,0.858,
COc1ccc(CN(CCN(C)C)c2ccccn2)cc1 [Mepyramine maleate] (70.079 µM),,0.495,
CN1CCN(CCCN2c3ccccc3Sc3ccc(C(F)(F)F)cc32)CC1 [Trifluoperazine 2HCl] (41.632 µM),0.295,0.873,
Clc1ccc(Nc2nnc(Cc3ccncc3)c3ccccc23)cc1 [Vatalanib] (57.6664 µM),0.691,0.699,
CN(C)CCOc1ccc(/C(=C(/CCCl)c2ccccc2)c2ccccc2)cc1 [Toremifene] (49.2645 µM),0.524,0.901,
COc1c(N2C[C@@H]3CCCN[C@@H]3C2)c(F)cc2c(=O)c(C(=O)O)cn(C3CC3)c12 [Moxifloxacin HCl] (45.6725 µM),,0.212,0.402
COC(=O)C1=C(C)NC(C)=C(C(=O)OCC(C)C)C1c1ccccc1[N+](=O)[O-] (stereo not drawn) [Nisoldipine] (51.4901 µM),0.587,0.605,
COc1cccc2c1C(=O)c1c(O)c3c(c(O)c1C2=O)C[C@@](O)(C(=O)CO)C[C@@H]3O[C@H]1C[C@H](N)[C@H](O)[C@H](C)O1 [Doxorubicin HCl] (34.4828 µM),0.618,0.64,
O=c1[nH]c2ccccc2n1CCCN1CCN(C(c2ccccc2)c2ccccc2)CC1 [Oxatomide] (46.886 µM),0.791,0.836,0.433
Clc1ccc(COC(Cn2ccnc2)c2ccc(Cl)cc2Cl)c(Cl)c1 (stereo not drawn) [Miconazole] (48.0611 µM),0.467,0.869,
CC(=O)N1CCN(c2ccc(OCC3COC(Cn4ccnc4)(c4ccc(Cl)cc4Cl)O3)cc2)CC1 (stereo not drawn) [Ketoconazole] (37.6334 µM),0.84,0.747,0.507
CCC(C)n1ncn(-c2ccc(N3CCN(c4ccc(OCC5COC(Cn6cncn6)(c6ccc(Cl)cc6Cl)O5)cc4)CC3)cc2)c1=O (stereo not drawn) [Itraconazole] (28.3427 µM),0.751,0.667,0.493
CC1CCc2c(N3CCC(O)CC3)c(F)cc3c(=O)c(C(=O)O)cn1c23 (stereo not drawn) [Nadifloxacin] (55.4956 µM),,0.281,0.43
COC(=O)C1=C(C)NC(C)=C(C(=O)OCCCN2CCC(c3ccccc3)(c3ccccc3)CC2)[C@H]1c1cccc([N+](=O)[O-])c1 [Niguldipine HCl] (30.9502 µM),0.389,0.684,
CCC(C)(C)C(=O)O[C@H]1C[C@@H](C)C=C2C=C[C@H](C)[C@H](CC[C@@H]3C[C@@H](O)CC(=O)O3)[C@H]21 [Simvastatin] (47.7808 µM),0.354,0.879,
Clc1ccc(C(Cn2ccnc2)OCc2csc3c(Cl)cccc23)c(Cl)c1 (stereo not drawn) [Sertaconazole] (45.6852 µM),0.3,0.869,
C[C@H](CS)C(=O)N1CCC[C@H]1C(=O)O [Captopril] (92.0434 µM),0.436,0.633,
CO[C@H]1C[C@@H]2CC[C@@H](C)[C@@](O)(O2)C(=O)C(=O)N2CCCC[C@H]2C(=O)O[C@H]([C@H](C)C[C@@H]2CC[C@@H](O)[C@H](OC)C2)CC(=O)[C@H](C)/C=C(\C)[C@@H](O)[C@@H](OC)C(=O)[C@H](C)C[C@H](C)/C=C/C=C/C=C/1C [Rapamycin] (21.8771 µM),0.788,0.701,0.625
Cc1ccc(C)c(OCCCC(C)(C)C(=O)O)c1 [Gemfibrozil] (79.8911 µM),0.667,0.611,0.51
O=C1NCN(c2ccccc2)C12CCN(CCCC(c1ccc(F)cc1)c1ccc(F)cc1)CC2 [Fluspirilene] (42.0533 µM),0.338,0.865,

SMILES,fraction of cells in G1 phase [1],fraction of cells in G1 phase [2],fraction of cells in G1 phase [3]
CC[C@H](c1ccc(O)cc1)[C@@H](CC)c1ccc(O)cc1 [Hexestrol] (73.9714 µM),0.481,0.895,
CC/C(=C(/CC)c1ccc(O)cc1)c1ccc(O)cc1 [Diethylstilbestrol] (74.5271 µM),0.42,0.838,
COC(=O)[C@H](c1ccccc1Cl)N1CCc2sccc2C1 [Clopidogrel sulfate] (62.1449 µM),0.719,0.642,0.459
CCOC(=O)C1=C(C)NC(C)=C(C(=O)OC)C1c1cccc(Cl)c1Cl (stereo not drawn) [Felodipine] (52.0478 µM),0.609,0.683,
C[C@]12CCC(=O)C=C1C=C[C@@H]1[C@@H]2CC[C@@]2(C)[C@H]1CC[C@@]21CCC(=O)O1 [Canrenone] (58.7429 µM),0.649,0.612,0.453
C[C@@H]1CN(c2c(F)c(N)c3c(=O)c(C(=O)O)cn(C4CC4)c3c2F)C[C@H](C)N1 [Sparfloxacin] (50.9672 µM),,0.366,0.46
C=C1/C(=C\C=C2/CCC[C@]3(C)[C@@H]([C@H](C)CCCC(C)C)CC[C@@H]23)C[C@@H](O)C[C@@H]1O [Alfacalcidol] (49.9188 µM),0.651,0.606,0.469
CNCCC(Oc1ccc(C(F)(F)F)cc1)c1ccccc1 (stereo not drawn) [Fluoxetine HCl] (64.655 µM),,0.17,0.43
COc1ccc(CN2CCN(C(c3ccc(F)cc3)c3ccc(F)cc3)CC2)c(OC)c1OC [Lomerizine HCl] (42.685 µM),0.558,0.638,
CSc1ccc2c(c1)N(CCC1CCCCN1C)c1ccccc1S2 (stereo not drawn) [Thioridazine HCl] (53.969 µM),0.469,0.729,
Cc1ccc(-c2cc(C(F)(F)F)nn2-c2ccc(S(N)(=O)=O)cc2)cc1 [Celecoxib] (52.4412 µM),0.299,0.863,
OC(Cn1cncn1)(Cn1cncn1)c1ccc(F)cc1F [Fluconazole] (65.3004 µM),0.711,0.611,0.441
Fc1ccc([C@@H]2CCNC[C@H]2COc2ccc3c(c2)OCO3)cc1 [Paroxetine HCl] (60.7211 µM),,0.387,0.468
CCOC(=O)N1CCC(=C2c3ccc(Cl)cc3CCc3cccnc32)CC1 [Loratadine] (52.2338 µM),0.448,0.778,
O=C1CCc2ccc(OCCCCN3CCN(c4cccc(Cl)c4Cl)CC3)cc2N1 [Aripiprazole] (44.6034 µM),0.762,0.854,0.411
CC1=C(/C=C/C(C)=C/C=C/C(C)=C/C(=O)Nc2ccc(O)cc2)C(C)(C)CCC1 [Fenretinide] (51.0779 µM),0.681,0.604,0.462
CC(=O)[C@H]1CC[C@H]2[C@@H]3CCC4=CC(=O)CC[C@]4(C)[C@H]3CC[C@]12C [Progesterone] (63.5987 µM),0.693,0.607,0.501
O=C(CCCN1CCC(O)(c2ccc(Cl)cc2)CC1)c1ccc(F)cc1 [Haloperidol HCl] (53.2093 µM),0.762,0.617,0.462
CC(C(O)c1ccc(O)cc1)N1CCC(Cc2ccccc2)CC1 (stereo not drawn) [Ifenprodil] (61.4525 µM),0.694,0.61,0.41
Fc1ccc(C(c2ccc(F)cc2)N2CCN(C/C=C/c3ccccc3)CC2)cc1 [Flunarizine-2HCl] (41.8936 µM),0.761,0.605,0.442
COc1ccc(-c2cc(=S)ss2)cc1 [Anethole-trithione (anetholtrithion)] (83.2062 µM),0.486,0.735,

# — the supplement of paper PMC3342239
